# Literature values as cited in PubChem BioAssay AID977611.
# Screen size: about 3,900 compounds; about 3,900 (100%) were called active. The limit is not given here; nearly all actives have Kd up to about 4200 µM. The set was probably picked from earlier hits. This is one part of the list. Numbered stars: 1 amine (or outer) side, 2 acyl side, 3 side chain; on linkers, the order of the positions; unused ones are H or OH. *1 amine or outer side, *2 acyl side, *3 side chain or, on linkers, in order; H or OH if unused. Where a SMILES comes first, the peptide text is derived from it. Square brackets hold non-standard residues; d marks the D form. Peptide text beside a SMILES is read from it. [ ]: non-standard residue; d: D form. X1 = O=C([C@H](Cc1ccc(O[P+](O)(O)O)cc1)N[*:1])[*:2]; Lys(Me3) = C[N+](C)(C)CCCC[C@H](N)C(=O)O; Orn(CH(NH2)2) = NC(N)NCCC[C@H](N)C(=O)O; X2 = CNC(N)NCCC[C@H](N[*:1])C(=O)[*:2]; ΔPro = O=C(O)[C@@H]1C=CCN1
# Experiment: PubChem AID 977611
# Conditions: PDB protein-ligand complexes, literature Kd
compound,measurement,setting,value
CO[C@@H]1O[C@@H](C(=O)O)[C@@H](O[C@H]2O[C@H](CO)[C@@H](O)[C@H](OS(O)(O)O)[C@H]2NS(O)(O)O)[C@H](O)[C@H]1OS(O)(O)O,Kd,"protein: Fibroblast growth factor 2 FGF2, PDB entry 4oee",1.73 µM (active)
O=C(O)[C@@H]1O[C@@H](O)[C@H](OS(O)(O)O)[C@@H](O)[C@@H]1O[C@H]1O[C@H](COS(O)(O)O)[C@@H](O[C@@H]2O[C@@H](C(=O)O)[C@@H](O[C@H]3O[C@H](COS(O)(O)O)[C@@H](O[C@@H]4O[C@@H](C(=O)O)[C@@H](O[C@H]5O[C@H](COS(O)(O)O)[C@@H](O)[C@H](O)[C@H]5NS(O)(O)O)[C@H](O)[C@H]4OS(O)(O)O)[C@H](O)[C@H]3NS(O)(O)O)[C@H](O)[C@H]2OS(O)(O)O)[C@H](O)[C@H]1NS(O)(O)O,Kd,"protein: SONIC HEDGEHOG PROTEIN, PDB entry 4c4n",0.8 µM (active)
CO[C@@H]1O[C@@H](C(=O)O)[C@@H](O[C@H]2O[C@H](COS(O)(O)O)[C@@H](O)[C@H](OS(O)(O)O)[C@H]2NS(O)(O)O)[C@H](O)[C@H]1OS(O)(O)O,Kd,"protein: Fibroblast growth factor 2 FGF2, PDB entry 4oeg",9.01 µM (active)
O=C(O)[C@H]1CCCN1C(=O)CCCCC(=O)N1CCC[C@@H]1C(=O)O,Kd,"protein: Serum Amyloid P Component, PDB entry 4avt",0.0088 µM (active)
CC(C)[C@@H]1NC(=O)[C@@H](NC(=O)[C@H](Cc2ccc(O)cc2)NC(=O)[C@@H]2CCCN2C(=O)[C@H](C)N)CSSC[C@@H](C(=O)O)NC(=O)[C@H](CO)NC(=O)[C@H](Cc2c[nH]c3ccccc23)NC(=O)[C@H](CO)NC(=O)CNC(=O)[C@H](CCCN=C(N)N)NC(=O)[C@H](Cc2ccc(O)cc2)NC1=O,Kd,"protein: Ephrin type-A receptor 4 EphA4 LBD, PDB entry 4w50",1.4 µM (active)
CC(C)[C@@H]1NC(=O)[C@@H](NC(=O)[C@H](Cc2ccc(O)cc2)NC(=O)[C@@H]2CCCN2C(=O)[C@H](C)N)CSSC[C@@H](C(N)=O)NC(=O)[C@H](CO)NC(=O)[C@H](Cc2c[nH]c3ccccc23)NC(=O)[C@H](CO)NC(=O)CCNC(=O)[C@H](CCCN=C(N)N)NC(=O)[C@H](Cc2ccc(O)cc2)NC1=O,Kd,"protein: Ephrin type-A receptor 4 EphA4 LBD, PDB entry 4w4z",0.03 µM (active)
CC(C)C[C@H](N)C(=O)N[C@@H](C)C(=O)N[C@H](C(=O)N[C@@H](CCCCN)C(=O)N[C@@H](C)C(=O)N[C@@H](C)C(=O)N[C@@H](CCCNC(N)N)C(=O)N[C@@H](CCCC[N+](C)(C)C)C(=O)N[C@@H](CO)C(=O)O)[C@@H](C)O (H-LATKAA[Orn(CH(NH2)2)][Lys(Me3)]S-OH),Kd,"protein: Polycomb protein, PDB entry 1pdq",5 µM (active)
C[C@H](NC(=O)[C@@H](NC(=O)[C@H](CCC(N)=O)NC(=O)[C@H](CCCCN)NC(=O)[C@@H](N)[C@@H](C)O)[C@@H](C)O)C(=O)N[C@@H](CCCNC(N)N)C(=O)N[C@@H](CCCC[N+](C)(C)C)C(=O)N[C@@H](CO)C(=O)O (H-TKQTA[Orn(CH(NH2)2)][Lys(Me3)]S-OH),Kd,"protein: SHH1 SAWADEE, PDB entry 4iur",2.63 µM (active)
C[C@H](N)C(=O)N[C@@H](CCCNC(N)N)C(=O)N[C@H](C(=O)N[C@@H](CCCCN)C(=O)N[C@@H](CCC(N)=O)C(=O)N[C@H](C(=O)N[C@@H](C)C(=O)N[C@@H](CCCNC(N)N)C(=O)N[C@@H](CCCC[N+](C)(C)C)C(=O)N[C@@H](CO)C(=O)O)[C@@H](C)O)[C@@H](C)O,Kd,"protein: Histone-lysine N-methyltransferase NSD3, PDB entry 4gng",290 µM (active)
CNC(N)NCCC[C@H](NC(=O)[C@H](C)N)C(=O)N[C@H](C(=O)N[C@@H](CCCC[N+](C)(C)C)C(=O)N[C@@H](CCC(N)=O)C(=O)N[C@H](C(=O)N[C@@H](C)C(=O)N[C@@H](CCCNC(N)N)C(=O)N[C@@H](CCCCN)C(=O)N[C@@H](C)C(=O)N[C@@H](C)C(=O)NCC(=O)O)[C@@H](C)O)[C@@H](C)O (stereo not given in full) (H-A[X2]T[Lys(Me3)]QTA[Orn(CH(NH2)2)]KAAG-OH),Kd,"protein: RAG2-PHD, PDB entry 2v85",34.6 µM (active)
C[C@H](NC(=O)[C@@H](NC(=O)[C@H](CCC(N)=O)NC(=O)[C@@H](N)CCCCN)[C@@H](C)O)C(=O)N[C@@H](CCCNC(N)N)C(=O)N[C@@H](CCCC[N+](C)(C)C)C(=O)N[C@@H](CO)C(=O)O (H-KQTA[Orn(CH(NH2)2)][Lys(Me3)]S-OH),Kd,"protein: Chromo domain-containing protein 1, Chp1, PDB entry 3g7l",0.19 µM (active)
C[C@H](N)C(=O)N[C@@H](CCCNC(N)N)C(=O)N[C@H](C(=O)N[C@@H](CCCC[N+](C)(C)C)C(=O)N[C@@H](CCC(N)=O)C(=O)N[C@H](C(=O)N[C@@H](C)C(=O)N[C@@H](CCCNC(N)N)C(=O)N[C@@H](CCCCN)C(=O)N[C@@H](CO)C(=O)N[C@H](C=O)[C@@H](C)O)[C@@H](C)O)[C@@H](C)O,Kd,"protein: Inhibitor of growth protein 4( ING4) PHD domain, PDB entry 2pnx",7.9 µM (active)
N[C@@H]1[C@@H](O)[C@H](O[C@@H]2O[C@H](CO)[C@@H](O[C@@H]3O[C@H](CO)[C@@H](O[C@@H]4O[C@H](CO)[C@@H](O[C@@H]5O[C@H](CO)[C@@H](O)[C@H](O)[C@H]5N)[C@H](O)[C@H]4N)[C@H](O)[C@H]3N)[C@H](O)[C@H]2N)[C@@H](CO)O[C@H]1O,Kd,"protein: Ostrinia furnacalis Group I chitinase catalytic domain, PDB entry 3wqv",6.2 µM (active)
N[C@H]1[C@H](O[C@H]2[C@H](O)[C@@H](N)[C@H](O[C@H]3[C@H](O)[C@@H](N)[C@H](O[C@H]4[C@H](O)[C@@H](N)[C@H](O[C@H]5[C@H](O)[C@@H](N)C(=O)O[C@@H]5CO)O[C@@H]4CO)O[C@@H]3CO)O[C@@H]2CO)O[C@H](CO)[C@@H](O)[C@@H]1O,Kd,"protein: Ostrinia furnacalis Group I chitinase catalytic domain, PDB entry 3wqw",5.9 µM (active)
H-ATFYVA-OH,Kd,"protein: protease, tethered dimer, PDB entry 4eqj",2.52 µM (active)
H-AETFYVD-OH,Kd,"protein: protease, tethered dimer, PDB entry 4ep2",4.43 µM (active)
H-AQTFYVDG-OH,Kd,"protein: HIV-1 protease, PDB entry 2nxm",6.4 µM (active)
H-AEVFYVDGA-OH,Kd,"protein: HIV-1 protease, PDB entry 2nxl",0.54 µM (active)
CC(C)[C@H](NC(=O)[C@H](Cc1ccc(O)cc1)NC(=O)[C@H](CC(N)=O)NC(=O)CN)C(=O)N[C@H](C(=O)N[C@H](C(=O)N[C@@H](Cc1ccc(O[P+](O)(O)O)cc1)C(=O)N[C@@H](C)C(=O)O)[C@@H](C)O)C(C)C (H-GNYVVT[X1]A-OH),Kd,"protein: phosphotyrosine (pTyr) scaffold Fab, PDB entry 4jfx",0.36 µM (active)
CC[C@H](C)[C@H](NC(=O)[C@H](CCC(=O)O)NC(=O)[C@H](CCC(=O)O)NC(=O)[C@H](Cc1ccccc1)NC(=O)[C@H](CC(=O)O)NC(=O)CN)C(=O)N1CC=C[C@H]1C(=O)NCC(=O)N[C@@H](CCC(=O)O)C(=O)N[C@@H](Cc1ccc(O)cc1)C(=O)N[C@@H](C)C(=O)O (H-GDFEEI[ΔPro]GEYA-OH),Kd,"protein: thrombin alpha, PDB entry 1a3e",0.0035 µM (active)
